CHX counter = counter-screen hit for Shiga toxin inhibitors, cycloheximide | cell reporter, cycloheximide protein synthesis inhibition counterscreen | max response, % | 300,000 compounds, 12% hits | AID 2314; in the data active = max response mostly above about 13%, no sharp cut-off; inactive = mostly below about 14%; also: read at 38.3 µM for the half of the compounds with a filed dose; 0% is about no effect
Marburg entry inh = inhibitors of Marburg virus binding or cell entry. Marburg virus pseudotyped entry inhibition, cell reporter. Potency, µM (titrated, usually from 37.8 µM), inactives show top-dose activity change, negative = inhibition, actives largely listed as inhibitors. 300,000 compounds, 1.8% hits. AID 540276; calls by dose curve; tested in HEK293 cells; also: potency is read from the fitted curve at half-maximal effect; % is scaled to controls: 0 for no effect and ±100 for the full control effect
Pf growth 96h = P. falciparum growth inhibition at 96 hour, primary screen for plastid delayed-death inhibitors | P. falciparum luciferase reporter growth, 96 h | Potency, µM (series often up to 28.7 µM), without a hit: at the highest dose activity change, negative = inhibition, actives largely listed as inhibitors | 320,000 compounds, 6.9% hits | AID 504834; also: potency is read from the fitted curve at half-maximal effect; % is scaled to controls: 0 for no effect and ±100 for the full control effect
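Two parasite generations (96 h, 37 C, 5% CO2) of compound exposure in infected erythrocytes (0.05% parasitemia, 2% hematocrit). Luciferase-reporter P. falciparum; decreased luminescence indicates inhibited growth, aimed at apicoplast-acting delayed death.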
Pf growth 48h = P. falciparum growth inhibition at 48 hours (one generation). 310,000 compounds, 5.9% hits. P. falciparum luciferase growth in erythrocytes, 48 h. Potency, µM (titrated, usually from 28.7 µM), for inactives: top-dose activity change, negative = inhibition, actives largely listed as inhibitors; also: potency is read from the fitted curve at half-maximal effect; % is scaled to controls: 0 for no effect and ±100 for the full control effect
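In quantitative HTS format, infected erythrocytes bearing luciferase-reporter parasites were treated for a single generation at 37 C. Luminescence after adding detection reagent served as the growth measure.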
Shiga inhibitor = blocks Shiga toxin action in Vero cells. 290,000 compounds, 9.2% hits. inhibition, % at 38.7 µM. Vero cells, Shiga toxin protein synthesis inhibition reporter; in the data active = inhibition mostly above about 28%, no sharp cut-off; inactive = mostly below about 43%; also: 0% is about no effect
LASV entry inh = blocks Lassa virus binding to or entry into cells; 300,000 compounds, 1.2% hits; Potency, µM (titrated, usually from 37.9 µM), for the others: top-dose activity change, negative = inhibition, hits mostly inhibitors; Lassa virus pseudotype entry inhibition, cell reporter; calls by dose curve; tested in HEK293 cells; also: potency is read from the fitted curve at half-maximal effect; % is scaled to controls: 0 for no effect and ±100 for the full control effect; nearly all actives have a fitted effect of over 50% in size
The depositor's hits bear a star; u = inconclusive; x = no result shown; [ ] = dose if it differs, or a comment. Sampled rows, rich in hits. Any-hit rate of the full collection: about 19%. Unless noted, calls follow the shape of the dose curve; as a rule, active = well fitted inhibition curve with a large enough effect; inconclusive = small, poorly fitted or top-dose-only effect, or another doubt; inactive = no such curve, though single readings can be large or run the other way.

SMILES	CHX counter	Marburg entry inh	Pf growth 96h	Pf growth 48h	Shiga inhibitor	LASV entry inh
CCn1c(=O)c(C(=O)Nc2ccccc2S(N)(=O)=O)c(O)c2ccccc21	12*	5%	-22%	49%	45	u
Cc1ccc(-c2cn3cccnc3n2)cc1NC(=O)c1cccs1	16	u	-4%	19%	11	8%
CCc1cc(C(=O)N2CCN(S(=O)(=O)c3cc(C)ccc3C)CC2)sc1C	x	x	u	13µM*	x	x
CCn1nnnc1SCC(=O)Nc1ccc2c(c1)OCO2	16	-9%[46.1 µM]	1%	67%	45*	-2%
COc1ccc(NC(=S)N(CCCN2CCCC2)Cc2ccco2)cc1	1	-16%[46.1 µM]	-7%	2%	-47	-10%
COc1ccc(-c2nnc(SCC(C)C)o2)cc1	58*	u	422%	251%	55*	u
CCOC(=O)c1cnc2c(C(=O)OC)cccc2c1NCc1ccco1	6	-6%	x	u	-9	4%
COc1cc(C(=O)Oc2cccc(C=O)c2)cc(OC)c1OC	-1	-18%	u	x	3	-12%
Cc1cc(Cl)ccc1NC(=O)CCC(=O)N/N=C/c1cccnc1	-2	2%[46.1 µM]	u	6%	-16	16%[46.1 µM]
O=C(Cc1ccccc1)Nc1cc(-c2nc3cc(Cl)ccc3o2)ccc1Cl	x	u	x	x	x	-6%[46.1 µM]
CC(C)CNC(=O)CCc1nc(-c2ccccc2)no1	27*	-2%	45%	35%	33*	-9%
COc1cccc(NC(=S)NC(=O)c2cccnc2)c1	18*	u	122%	-4%	39*	1%[46.1 µM]
Cc1ccc(-c2cc(C(F)F)nc(S(C)(=O)=O)n2)cc1	-1	u	-9%	-22%	38	u
Cc1ccc(NC(=O)C2CCCN(C3=NS(=O)(=O)c4ccccc43)C2)c(O)c1 (stereo not drawn)	x	x	15µM*	12µM*	x	x
CCOC(=O)C1(Cc2cccc(Cl)c2)CCCN(C(=O)c2cc(CC)on2)C1 (stereo not drawn)	43*	u	-4%	u	62*	u
Cc1cccc(N/N=C(\C=N\N)C(=O)c2ccc(Br)cc2)c1	-3	x	-26%	12µM*	21	x
CC(NC(=O)CCn1ccc2cc(S(=O)(=O)N3CCCC3)ccc21)c1ccccc1 (stereo not drawn)	12	x	u	u	-9	x
Cc1ccc(C)c(NC(=O)CSc2cn(CC(=O)N3CCCC3)c3ccccc23)c1	x	x	x	x	x	3%[46.1 µM]
Cc1ccc(N(CC(=O)NC2CC2)S(=O)(=O)c2ccccc2)c(C)c1	-1	x	9%	-6%	-21	x
CC1=C(C(=O)OCc2ccc(C)cc2)C(c2ccc(O)c([N+](=O)[O-])c2)NC(=O)N1 (stereo not drawn)	-2	-15%[46.1 µM]	-4%	12µM*	2	0%[46.1 µM]
CCOC(=O)N1CCc2c(sc3c2c(=O)n(Cc2ccccc2)c(=O)n3CC(=O)NCC2CCCO2)C1 (stereo not drawn)	-3	x	u	5.9µM*	3	x
O=c1c(-c2ccc(Br)cc2)[n+]([O-])c2ccccc2n1OCc1ccccn1	0	-2%[46.1 µM]	0%	5%	23	2%
CC(NC(=O)c1ccc2c(c1)sc1nc(-c3ccccc3)cn12)C12CC3CC(CC(C3)C1)C2 (stereo not drawn)	x	x	x	x	x	4%[46.1 µM]
CC1CC(C)CN(S(=O)(=O)c2ccc(NC(=O)[C@@H]3CCCN3C(=O)c3cccs3)cc2)C1 (stereo partly drawn)	x	x	u	12µM*	x	x
Cc1cc(=O)n(CC(=O)NCCN2CCOCC2)c2c1c(C)nn2-c1ccccc1	-3	u	38%	-20%	-7	1%[46.1 µM]
SMILES	CHX counter	Marburg entry inh	Pf growth 96h	Pf growth 48h	Shiga inhibitor	LASV entry inh
Cc1ccc(CNC(=O)N2CCN(C)CC2)cc1	3	u	-5%	7%	7	-2%
Nc1nc(O)c(Sc2ccccc2[N+](=O)[O-])c(=O)[nH]1	3	6%[46.1 µM]	48%	17%	-4	13%[46.1 µM]
Cc1ccc(C)c(NC(=O)N2CCc3ccccc3C2)c1	42*	x	u	184%	78*	x
CC(=O)Nc1nc(-c2ccc([N+](=O)[O-])cc2)cs1	9	2%	-14%	24%	54	11%
CNc1c([N+](=O)[O-])cnn1-c1ccccn1	-1	u	4%	4%	-4	3%
Cc1nc(NC(=O)CN2CCOCC2)sc1C(=O)N(C)C	-2	12%	-10%	2%	-11	1%
CC1CCN(CCCNC(=O)c2cc3c(Cl)nc4ccccc4c3s2)CC1	-6	x	9%	u	-6	x
CCOc1ccccc1NC(=S)NC(=O)C1CC1	13	12%	u	5.2µM*	18	u
CC/C(=N\NC(=O)c1ccc2c(c1)OCO2)C12CC3CC(CC(C3)C1)C2	26*	5%	x	34%	57*	u
COc1ccc(-c2nn(-c3ccccc3)cc2/C=N/Nc2ccc(Cl)c(C(=O)O)c2)cc1OC	19*	x	-1%	u	72*	x
O=c1c(S(=O)(=O)c2ccc(Cl)cc2)cn(Cc2ccc(F)cc2)c2ccc(F)cc12	x	-8%[46.1 µM]	x	x	x	0%[46.1 µM]
CCC(C)NC(=O)N[C@@H](CCSC)C(=O)OC (stereo partly drawn)	-8	15%	x	5%	-35	-11%
Cc1cc(N2CCOCC2)ccc1/C=C1/SC(=O)NC1=O	31*	-29%[46.1 µM]	-13%	405%	82	u
CCOC(=O)C1(CCc2ccccc2)CCN(Cc2c(O)cccc2OC)CC1	1	u	31%	0.26µM*	-11	u
CCC(=O)Nc1ccc(NC(=O)c2cc3ccccc3o2)c(OC)c1	27*	u	12%	79%	34*	6%[46.1 µM]
O=C(NCCN1CCCCC1)c1ccc(Oc2cc(Cl)cc(Cl)c2)o1	-2	u	4.7µM*	7.4µM*	-5	u
CCN1C/C(=C/c2ccc(OC)c(O)c2)C(=O)/C(=C/c2ccc(OC)c(O)c2)C1	-4	x	1.7µM*	2.6µM*	-24	x
CCCn1nc(NC(=O)COC)c2cc3cc(C)ccc3nc21	25	x	161%	114%	3	x
Cc1cc(C)cc(N2CCN(C(=O)N3CCOCC3)CC2)c1	-2	-6%	6.6µM*	-4%	-2	0%
O=C(/C=C/c1cccs1)Nc1cccc(NC(=O)/C=C/c2cccs2)n1	40*	u	-17%	49%	90*	u
O=C(Nc1ccncc1)c1cc(F)cc(F)c1	-2	-13%	2.9µM*	u	-8	2%
O=C(CC1CCS(=O)(=O)C1)NC1CCCCC1 (stereo not drawn)	-2	-9%	11%	0%	-6	-13%
Cc1ccc2c(c1)C(=O)CCN2	-2	-10%	1%	x	3	-8%
COc1cc(/C=C2\SC(=S)N(NS(=O)(=O)c3ccc(C)cc3)C2=O)cc(OC)c1OC	1	-2%[46.1 µM]	u	4.7µM*	11	20%[46.1 µM]
